# Data taken from publication PMC7862700, “An all-to-all approach to the identification of sequence-specific readers for epigenetic DNA modifications on cytosine”.
# Tests used:
# Experiment in all cases: DAPPL (digital affinity profiling via proximity ligation, sequencing); 10 mM Tris-HCl pH 7.5, 50 mM NaCl, 1 mM DTT, 4% glycerol, room temperature, 30 min; GST-TFs on glutathione beads, 16-mer random dsDNA library, 0.1% formaldehyde crosslink after washing; high values mean tight binding
# [1] = molecular target: T1, FLI1 (Homo sapiens, UniProt Q01543 1-452); conditions: protein: recombinant; tags: N-terminal GST; dsDNA, one strand shown
# T1 sequence: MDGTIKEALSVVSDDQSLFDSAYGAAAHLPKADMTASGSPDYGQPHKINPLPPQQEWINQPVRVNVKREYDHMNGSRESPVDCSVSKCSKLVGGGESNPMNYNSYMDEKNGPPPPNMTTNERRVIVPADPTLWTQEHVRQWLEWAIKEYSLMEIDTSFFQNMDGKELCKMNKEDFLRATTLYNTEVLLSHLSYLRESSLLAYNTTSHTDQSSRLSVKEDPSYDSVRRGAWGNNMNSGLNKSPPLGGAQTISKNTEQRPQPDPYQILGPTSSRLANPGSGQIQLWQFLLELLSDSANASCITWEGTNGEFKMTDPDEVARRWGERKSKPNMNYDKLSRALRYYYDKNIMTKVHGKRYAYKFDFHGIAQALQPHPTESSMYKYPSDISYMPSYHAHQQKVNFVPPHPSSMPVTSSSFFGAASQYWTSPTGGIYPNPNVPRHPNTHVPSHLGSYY
# In short: (§1)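 Human transcription factors carrying a GST fusion were produced in yeast, bound to glutathione beads, tagged with DNA barcodes and pooled together with a tag-only sample. Each pool was held with 200 nmole of a random double-stranded 16-mer DNA library in Tris/NaCl/DTT/glycerol buffer for 30 min at room temperature, then washed, crosslinked in 0.1% formaldehyde, proximity-ligated with BsaI/T4 ligase (1 h, 37 °C), PCR-amplified and sequenced on an Illumina NextSeq500. Binding signal is the read frequency of each hexamer for a given factor divided by its frequency in the tag-only sample.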
# [2] = molecular target: T2, ELK1 (Homo sapiens, UniProt P19419 1-428); conditions: protein: recombinant; tags: N-terminal GST; dsDNA, one strand shown
# T2 sequence: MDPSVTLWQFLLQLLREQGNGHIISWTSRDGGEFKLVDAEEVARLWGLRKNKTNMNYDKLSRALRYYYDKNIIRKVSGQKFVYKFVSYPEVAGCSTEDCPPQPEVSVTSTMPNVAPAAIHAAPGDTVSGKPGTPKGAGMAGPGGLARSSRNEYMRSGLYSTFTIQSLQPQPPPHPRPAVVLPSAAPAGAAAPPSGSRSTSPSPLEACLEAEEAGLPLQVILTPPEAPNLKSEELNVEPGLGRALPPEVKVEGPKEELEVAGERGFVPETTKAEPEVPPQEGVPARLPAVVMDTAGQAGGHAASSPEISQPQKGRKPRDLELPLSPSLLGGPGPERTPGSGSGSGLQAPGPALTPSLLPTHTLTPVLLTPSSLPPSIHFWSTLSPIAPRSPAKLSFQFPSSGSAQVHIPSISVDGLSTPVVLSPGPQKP
# In short: as §1
# [3] = molecular target: T3, GABPA (Homo sapiens, UniProt Q06546 1-454); conditions: protein: recombinant; tags: N-terminal GST; dsDNA, one strand shown
# T3 sequence: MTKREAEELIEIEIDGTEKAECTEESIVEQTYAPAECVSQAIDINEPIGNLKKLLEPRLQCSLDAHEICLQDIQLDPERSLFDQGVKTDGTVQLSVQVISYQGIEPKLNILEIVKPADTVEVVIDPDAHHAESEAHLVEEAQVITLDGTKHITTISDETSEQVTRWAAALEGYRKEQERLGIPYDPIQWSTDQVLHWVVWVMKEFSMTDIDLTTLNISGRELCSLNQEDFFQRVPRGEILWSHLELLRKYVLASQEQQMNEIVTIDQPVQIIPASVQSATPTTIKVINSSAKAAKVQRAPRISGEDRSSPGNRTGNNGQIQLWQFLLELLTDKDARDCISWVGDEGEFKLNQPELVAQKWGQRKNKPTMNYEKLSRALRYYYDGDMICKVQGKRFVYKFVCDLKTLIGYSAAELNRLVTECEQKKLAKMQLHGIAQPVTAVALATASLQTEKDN
# In short: as §1
# [4] = molecular target: T4, ERG (Homo sapiens, UniProt P11308 1-479); conditions: protein: recombinant; tags: N-terminal GST; dsDNA, one strand shown
# T4 sequence: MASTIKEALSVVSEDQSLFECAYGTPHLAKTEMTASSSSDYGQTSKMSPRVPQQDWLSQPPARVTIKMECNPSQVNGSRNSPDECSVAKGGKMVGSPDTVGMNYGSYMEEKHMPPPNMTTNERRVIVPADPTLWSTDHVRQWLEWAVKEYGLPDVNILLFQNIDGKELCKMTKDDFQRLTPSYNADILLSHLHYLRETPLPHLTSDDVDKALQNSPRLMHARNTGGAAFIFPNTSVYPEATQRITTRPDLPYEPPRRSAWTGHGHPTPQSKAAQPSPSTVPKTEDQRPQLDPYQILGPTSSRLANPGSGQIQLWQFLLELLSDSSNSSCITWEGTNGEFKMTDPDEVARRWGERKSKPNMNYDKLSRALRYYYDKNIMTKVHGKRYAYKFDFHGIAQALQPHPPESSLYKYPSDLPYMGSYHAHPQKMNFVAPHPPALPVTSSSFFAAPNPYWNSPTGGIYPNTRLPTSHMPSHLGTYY
# In short: as §1
# [5] = molecular target: ELF1 (Homo sapiens, UniProt P32519 1-619); conditions: protein: recombinant; tags: N-terminal GST; dsDNA, one strand shown
# Sequence of ELF1 (P32519 whole entry): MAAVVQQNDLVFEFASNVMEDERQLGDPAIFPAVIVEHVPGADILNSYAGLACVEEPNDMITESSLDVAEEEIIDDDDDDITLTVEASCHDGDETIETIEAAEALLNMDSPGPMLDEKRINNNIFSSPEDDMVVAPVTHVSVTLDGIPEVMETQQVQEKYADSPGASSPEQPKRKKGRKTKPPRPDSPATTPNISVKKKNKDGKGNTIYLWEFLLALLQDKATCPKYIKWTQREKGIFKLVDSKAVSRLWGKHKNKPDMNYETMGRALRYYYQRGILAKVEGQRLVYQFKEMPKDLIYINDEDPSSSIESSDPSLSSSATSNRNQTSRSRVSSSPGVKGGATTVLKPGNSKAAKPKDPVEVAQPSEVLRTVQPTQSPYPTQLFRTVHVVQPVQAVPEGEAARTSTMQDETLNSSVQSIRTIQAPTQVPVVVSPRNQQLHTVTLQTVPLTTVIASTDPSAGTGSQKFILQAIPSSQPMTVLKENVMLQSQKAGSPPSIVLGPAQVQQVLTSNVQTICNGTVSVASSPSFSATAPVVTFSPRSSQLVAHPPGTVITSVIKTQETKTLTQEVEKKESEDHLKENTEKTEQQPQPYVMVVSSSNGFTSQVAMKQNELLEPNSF
# In short: as §1
# [6] = molecular target: T5, EHF (Homo sapiens, UniProt Q9NZC4 1-300); conditions: protein: recombinant; tags: N-terminal GST; dsDNA, one strand shown
# T5 sequence: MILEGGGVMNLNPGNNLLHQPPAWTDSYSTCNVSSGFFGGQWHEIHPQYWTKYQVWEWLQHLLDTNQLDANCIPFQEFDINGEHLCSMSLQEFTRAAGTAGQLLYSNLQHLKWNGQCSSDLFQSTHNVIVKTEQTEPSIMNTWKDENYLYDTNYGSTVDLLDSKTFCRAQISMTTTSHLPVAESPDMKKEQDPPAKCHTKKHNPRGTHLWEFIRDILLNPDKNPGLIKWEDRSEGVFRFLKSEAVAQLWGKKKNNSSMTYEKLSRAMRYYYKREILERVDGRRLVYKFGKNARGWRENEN
# In short: as §1
# [7] = molecular target: SPI1 (Homo sapiens, UniProt P17947 1-270); conditions: protein: recombinant; tags: N-terminal GST; dsDNA, one strand shown
# In short: as §1
# [8] = molecular target: SPIB (Homo sapiens, UniProt Q01892 1-262); conditions: protein: recombinant; tags: N-terminal GST; dsDNA, one strand shown
# Sequence of SPIB (Q01892 whole entry): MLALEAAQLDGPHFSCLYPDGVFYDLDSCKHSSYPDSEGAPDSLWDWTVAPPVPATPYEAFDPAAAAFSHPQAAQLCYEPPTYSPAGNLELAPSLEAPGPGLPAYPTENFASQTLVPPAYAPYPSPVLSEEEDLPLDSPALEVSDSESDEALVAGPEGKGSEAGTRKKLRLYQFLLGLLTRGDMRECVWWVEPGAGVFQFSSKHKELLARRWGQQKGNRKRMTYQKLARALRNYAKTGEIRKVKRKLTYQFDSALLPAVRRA
# In short: as §1
# [9] = molecular target: T6, ELK3 (Homo sapiens, UniProt P41970 1-407); conditions: protein: recombinant; tags: N-terminal GST; dsDNA, one strand shown
# T6 sequence: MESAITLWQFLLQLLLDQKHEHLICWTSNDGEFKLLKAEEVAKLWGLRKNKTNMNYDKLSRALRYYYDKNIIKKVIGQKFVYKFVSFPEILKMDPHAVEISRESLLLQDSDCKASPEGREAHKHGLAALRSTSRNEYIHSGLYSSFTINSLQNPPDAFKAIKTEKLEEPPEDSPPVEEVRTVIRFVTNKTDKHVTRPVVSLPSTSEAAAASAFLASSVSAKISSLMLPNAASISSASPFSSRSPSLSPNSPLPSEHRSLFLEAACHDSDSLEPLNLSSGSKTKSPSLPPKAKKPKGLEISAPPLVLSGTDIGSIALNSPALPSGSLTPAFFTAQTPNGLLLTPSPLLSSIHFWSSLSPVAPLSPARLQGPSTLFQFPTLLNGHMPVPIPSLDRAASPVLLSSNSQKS
# In short: as §1
# [10] = molecular target: T7, FEV (Homo sapiens, UniProt Q99581 1-238); conditions: protein: recombinant; tags: N-terminal GST; dsDNA, one strand shown
# T7 sequence: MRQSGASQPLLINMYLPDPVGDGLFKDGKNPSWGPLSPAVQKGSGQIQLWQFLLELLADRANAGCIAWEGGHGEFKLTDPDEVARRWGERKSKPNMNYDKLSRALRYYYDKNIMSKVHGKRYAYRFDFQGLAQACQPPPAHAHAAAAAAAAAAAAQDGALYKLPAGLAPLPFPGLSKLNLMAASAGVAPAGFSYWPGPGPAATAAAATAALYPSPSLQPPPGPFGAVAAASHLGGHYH
# In short: as §1
# [11] = molecular target: ETV5 (Homo sapiens, UniProt P41161 1-510); conditions: protein: recombinant; tags: N-terminal GST; dsDNA, one strand shown
# Sequence of ETV5 (P41161 whole entry): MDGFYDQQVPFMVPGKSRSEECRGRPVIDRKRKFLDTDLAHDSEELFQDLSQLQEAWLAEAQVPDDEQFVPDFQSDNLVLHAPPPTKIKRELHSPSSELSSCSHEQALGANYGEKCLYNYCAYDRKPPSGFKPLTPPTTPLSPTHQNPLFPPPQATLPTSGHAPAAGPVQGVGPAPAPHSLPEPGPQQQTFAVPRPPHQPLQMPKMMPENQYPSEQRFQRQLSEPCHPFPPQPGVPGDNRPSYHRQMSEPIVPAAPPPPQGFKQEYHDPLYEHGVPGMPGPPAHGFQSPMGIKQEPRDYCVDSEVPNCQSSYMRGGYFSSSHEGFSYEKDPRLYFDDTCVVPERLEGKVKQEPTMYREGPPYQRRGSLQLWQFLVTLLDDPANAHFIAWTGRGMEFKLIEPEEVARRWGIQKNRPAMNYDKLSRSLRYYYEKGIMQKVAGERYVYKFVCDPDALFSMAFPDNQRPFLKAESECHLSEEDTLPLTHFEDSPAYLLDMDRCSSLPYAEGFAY
# In short: as §1
# [12] = molecular target: HSF1 (Homo sapiens, UniProt Q00613 1-529); conditions: protein: recombinant; tags: N-terminal GST; chain copies: 3; dsDNA, one strand shown
# Sequence of HSF1 (Q00613 whole entry): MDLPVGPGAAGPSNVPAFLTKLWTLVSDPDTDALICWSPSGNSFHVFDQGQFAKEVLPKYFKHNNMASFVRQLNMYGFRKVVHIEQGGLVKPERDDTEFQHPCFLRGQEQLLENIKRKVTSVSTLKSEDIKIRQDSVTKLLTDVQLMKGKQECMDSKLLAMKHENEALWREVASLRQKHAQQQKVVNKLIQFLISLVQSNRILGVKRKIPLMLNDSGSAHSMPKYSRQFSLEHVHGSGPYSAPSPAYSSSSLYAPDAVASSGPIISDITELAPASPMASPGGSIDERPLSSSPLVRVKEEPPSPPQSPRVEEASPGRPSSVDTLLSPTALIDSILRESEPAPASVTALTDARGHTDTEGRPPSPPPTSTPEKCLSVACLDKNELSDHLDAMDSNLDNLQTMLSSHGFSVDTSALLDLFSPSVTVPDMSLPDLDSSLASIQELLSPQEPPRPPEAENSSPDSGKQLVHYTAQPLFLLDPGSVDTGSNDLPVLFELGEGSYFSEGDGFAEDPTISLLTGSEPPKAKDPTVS
# In short: as §1
# [13] = molecular target: T8, SPIC (Homo sapiens, UniProt Q8N5J4 1-248); conditions: protein: recombinant; tags: N-terminal GST; dsDNA, one strand shown
# T8 sequence: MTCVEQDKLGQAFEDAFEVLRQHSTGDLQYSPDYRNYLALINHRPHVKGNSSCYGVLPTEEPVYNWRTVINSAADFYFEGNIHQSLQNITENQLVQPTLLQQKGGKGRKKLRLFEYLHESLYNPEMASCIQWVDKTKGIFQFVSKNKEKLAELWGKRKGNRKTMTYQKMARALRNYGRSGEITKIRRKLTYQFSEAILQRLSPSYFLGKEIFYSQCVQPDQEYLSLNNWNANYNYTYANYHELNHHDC
# In short: as §1
# [14] = molecular target: ELF4 (Homo sapiens, UniProt Q99607 1-663); conditions: protein: recombinant; tags: N-terminal GST; dsDNA, one strand shown
# Sequence of ELF4 (Q99607 whole entry): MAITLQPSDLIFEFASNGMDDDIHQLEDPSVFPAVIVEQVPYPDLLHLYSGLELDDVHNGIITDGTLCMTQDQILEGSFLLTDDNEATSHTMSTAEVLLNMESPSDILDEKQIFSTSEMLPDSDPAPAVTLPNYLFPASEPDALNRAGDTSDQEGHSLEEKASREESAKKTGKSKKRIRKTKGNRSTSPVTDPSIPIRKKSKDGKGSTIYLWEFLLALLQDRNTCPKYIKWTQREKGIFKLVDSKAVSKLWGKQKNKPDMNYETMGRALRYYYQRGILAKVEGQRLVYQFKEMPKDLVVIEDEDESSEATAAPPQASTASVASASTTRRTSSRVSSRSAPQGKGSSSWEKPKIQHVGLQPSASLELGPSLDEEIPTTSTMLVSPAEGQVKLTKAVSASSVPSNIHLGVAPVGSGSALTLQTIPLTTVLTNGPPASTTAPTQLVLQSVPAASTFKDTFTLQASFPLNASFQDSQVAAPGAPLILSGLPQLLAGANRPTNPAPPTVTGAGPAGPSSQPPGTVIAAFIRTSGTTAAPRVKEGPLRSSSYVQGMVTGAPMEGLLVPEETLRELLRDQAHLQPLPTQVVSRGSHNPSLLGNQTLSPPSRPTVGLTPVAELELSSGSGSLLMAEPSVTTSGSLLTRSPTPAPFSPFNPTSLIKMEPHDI
# In short: as §1
# [15] = molecular target: T9, ELK4 (Homo sapiens, UniProt P28324-2 1-405); conditions: protein: recombinant; tags: N-terminal GST; dsDNA, one strand shown
# T9 sequence: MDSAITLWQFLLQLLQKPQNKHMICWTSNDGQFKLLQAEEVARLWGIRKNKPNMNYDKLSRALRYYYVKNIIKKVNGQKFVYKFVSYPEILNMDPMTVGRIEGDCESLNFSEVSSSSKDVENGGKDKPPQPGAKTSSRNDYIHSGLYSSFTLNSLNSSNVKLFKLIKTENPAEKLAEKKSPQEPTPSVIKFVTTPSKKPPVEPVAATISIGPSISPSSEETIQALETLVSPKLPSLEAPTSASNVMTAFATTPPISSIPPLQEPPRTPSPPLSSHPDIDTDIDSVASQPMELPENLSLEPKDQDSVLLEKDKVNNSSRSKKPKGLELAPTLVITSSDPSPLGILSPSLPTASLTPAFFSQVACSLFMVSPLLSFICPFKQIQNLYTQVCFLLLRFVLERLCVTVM
# In short: as §1
# [16] = molecular target: T10, ETV2 (Homo sapiens, UniProt O00321 1-342); conditions: protein: recombinant; tags: N-terminal GST; dsDNA, one strand shown
# T10 sequence: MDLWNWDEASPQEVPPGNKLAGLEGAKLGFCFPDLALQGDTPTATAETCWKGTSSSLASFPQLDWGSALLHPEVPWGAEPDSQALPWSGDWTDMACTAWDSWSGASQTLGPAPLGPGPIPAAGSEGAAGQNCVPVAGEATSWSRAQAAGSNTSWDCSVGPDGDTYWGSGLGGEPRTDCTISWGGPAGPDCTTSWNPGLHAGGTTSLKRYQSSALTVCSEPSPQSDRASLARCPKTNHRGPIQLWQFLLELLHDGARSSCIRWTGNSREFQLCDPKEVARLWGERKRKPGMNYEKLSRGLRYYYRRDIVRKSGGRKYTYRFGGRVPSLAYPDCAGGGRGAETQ
# In short: as §1
# [17] = molecular target: T11, ELF3 (Homo sapiens, UniProt P78545 1-371); conditions: protein: recombinant; tags: N-terminal GST; dsDNA, one strand shown
# T11 sequence: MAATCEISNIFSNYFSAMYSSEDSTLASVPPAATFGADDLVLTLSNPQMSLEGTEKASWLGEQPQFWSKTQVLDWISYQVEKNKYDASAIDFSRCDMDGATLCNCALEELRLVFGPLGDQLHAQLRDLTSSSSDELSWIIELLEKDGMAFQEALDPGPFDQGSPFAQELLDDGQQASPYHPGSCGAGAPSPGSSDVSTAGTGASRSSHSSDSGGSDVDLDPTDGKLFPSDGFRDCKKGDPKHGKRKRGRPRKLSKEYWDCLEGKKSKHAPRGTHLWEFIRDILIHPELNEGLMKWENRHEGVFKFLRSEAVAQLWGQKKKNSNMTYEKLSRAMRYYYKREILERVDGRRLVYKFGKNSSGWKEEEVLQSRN
# In short: as §1
# [18] = molecular target: CRX (Homo sapiens, UniProt O43186 1-299); conditions: protein: recombinant; tags: N-terminal GST; dsDNA, one strand shown
# Sequence of CRX (O43186 whole entry): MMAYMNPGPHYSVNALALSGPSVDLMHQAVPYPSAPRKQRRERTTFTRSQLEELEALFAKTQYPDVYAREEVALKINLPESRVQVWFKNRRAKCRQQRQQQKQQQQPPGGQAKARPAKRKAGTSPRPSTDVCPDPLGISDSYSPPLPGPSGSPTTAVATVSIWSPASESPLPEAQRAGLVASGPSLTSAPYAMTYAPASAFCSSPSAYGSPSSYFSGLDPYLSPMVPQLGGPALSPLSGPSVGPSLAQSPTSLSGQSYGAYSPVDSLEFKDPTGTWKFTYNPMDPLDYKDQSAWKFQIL
# In short: as §1
# [19] = molecular target: ETV1 (Homo sapiens, UniProt P50549 1-477); conditions: protein: recombinant; tags: N-terminal GST; dsDNA, one strand shown
# Sequence of ETV1 (P50549 whole entry): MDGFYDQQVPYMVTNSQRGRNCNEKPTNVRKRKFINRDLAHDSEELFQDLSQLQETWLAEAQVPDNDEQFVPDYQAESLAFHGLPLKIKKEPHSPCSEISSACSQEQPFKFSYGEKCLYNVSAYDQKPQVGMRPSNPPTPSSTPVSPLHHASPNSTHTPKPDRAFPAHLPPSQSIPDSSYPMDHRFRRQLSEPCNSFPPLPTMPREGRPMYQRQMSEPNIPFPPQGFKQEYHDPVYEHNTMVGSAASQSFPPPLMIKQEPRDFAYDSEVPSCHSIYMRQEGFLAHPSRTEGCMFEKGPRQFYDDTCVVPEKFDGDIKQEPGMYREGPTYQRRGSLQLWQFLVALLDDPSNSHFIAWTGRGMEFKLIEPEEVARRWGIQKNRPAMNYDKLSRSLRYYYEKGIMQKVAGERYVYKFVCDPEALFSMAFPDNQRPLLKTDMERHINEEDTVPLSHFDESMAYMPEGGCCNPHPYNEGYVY
# In short: as §1
sequence,measurement,setting,value
CTATTG,binding signal,[1],"1.33 fold enrichment (6-mer frequency, TF over GST control)"
same,binding signal,[2],"1.33 fold enrichment (6-mer frequency, TF over GST control)"
same,binding signal,[3],"1.31 fold enrichment (6-mer frequency, TF over GST control)"
same,binding signal,[4],"1.3 fold enrichment (6-mer frequency, TF over GST control)"
same,binding signal,[5],"1.37 fold enrichment (6-mer frequency, TF over GST control)"
same,binding signal,[6],"1.28 fold enrichment (6-mer frequency, TF over GST control)"
same,binding signal,[7],"1.26 fold enrichment (6-mer frequency, TF over GST control)"
same,binding signal,[8],"1.2 fold enrichment (6-mer frequency, TF over GST control)"
same,binding signal,[9],"1.23 fold enrichment (6-mer frequency, TF over GST control)"
same,binding signal,[10],"1.24 fold enrichment (6-mer frequency, TF over GST control)"
same,binding signal,[11],"1.31 fold enrichment (6-mer frequency, TF over GST control)"
same,binding signal,[12],"1.1 fold enrichment (6-mer frequency, TF over GST control)"
same,binding signal,[13],"1.4 fold enrichment (6-mer frequency, TF over GST control)"
same,binding signal,[14],"1.28 fold enrichment (6-mer frequency, TF over GST control)"
same,binding signal,[15],"1.29 fold enrichment (6-mer frequency, TF over GST control)"
same,binding signal,[16],"1.31 fold enrichment (6-mer frequency, TF over GST control)"
same,binding signal,[17],"1.39 fold enrichment (6-mer frequency, TF over GST control)"
same,binding signal,[18],"1.14 fold enrichment (6-mer frequency, TF over GST control)"
same,binding signal,[19],"1.36 fold enrichment (6-mer frequency, TF over GST control)"
